# An excerpt weighted towards active compounds, which were near 2.2% of everything screened.
# miR-122 sensor: miR-122 inhibition in Huh7 cells. Huh7 miR-122 Renilla luciferase sensor, 48 h; neutral wells = 0, positive control = 100. activation (reporter increase), % at 12.5 µM. actives 0.3% (n = 340,000). AID 602342;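 active = mean replicate activation score at least 90 and every replicate individually at or above 90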;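 also: higher luciferase means less miR-122 activity so hits act as miR-122 inhibitors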
# Statin myotox sup: suppressors of simvastatin-induced myotoxicity in C2C12 myotubes; ATP luminescence, 48 h; scaled: DMSO 0, geranylgeraniol control 100; AID 602340; actives 0.78% (n = 330,000); rescue of ATP level, % at 7.49 µM;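 active = mean ATP rescue above about 67%, or every replicate alone reaching that limit, limit read from the data, passing the limit was not always enough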;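 also: myotubes were challenged with 10 µM simvastatin during compound exposure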
# DENV2 CPE: inhibitors of DENV2 cytopathic effect; DENV2-infected cells, cytopathic effect rescue, plate reader; CPE inhibition, % at 9.99 µM; actives 1.7% (n = 350,000); AID 651640; in the data active = CPE inhibition above about 20%, passing the limit was not always enough; tested in BHK-21 cells
# PGC1a acetyl inh: lowers PGC1a acetylation signal in U2OS cells. AlphaScreen anti-acetyl-lysine; with virally co-expressed GCN5 acetyltransferase. inhibition, % at 15.6 µM. actives 0.17% (n = 350,000);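 active = every replicate shows inhibition of at least 40%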
# PvdQ inh: blocks Pseudomonas aeruginosa PvdQ acylase activity. purified PvdQ acylase, fluorescence plate reader. actives 0.063% (n = 340,000). AID 488965. inhibition, % at 10 µM; in the data active = inhibition above about 30%, passing the limit was not always enough
# Numbers stand for hits; 0 = inactive; ? = inconclusive; - = no result given; ! = not confirmed by another sample; [ ] = another dose, or the depositor's remark.
SMILES,miR-122 sensor,Statin myotox sup,DENV2 CPE,PGC1a acetyl inh,PvdQ inh
C[C@H](CO)N1C[C@H](C)[C@H](CN(C)Cc2ccc(C(=O)Nc3ccccc3N)cc2)Oc2ccc(NC(=O)Cc3ccccc3)cc2CC1=O,-,-,32,0,-
CN1C(=O)c2cc(NS(=O)(=O)c3ccccc3Cl)ccc2OC[C@H]2O[C@@H](CC(=O)O)CC[C@H]21,0,0,0,0,-
C[C@@H]1CN([C@@H](C)CO)C(=O)Cc2cc(NS(=O)(=O)c3ccc(F)cc3)ccc2O[C@@H]1CN(C)Cc1ccc(C(=O)Nc2ccccc2N)cc1,0,0,0,0,-
OC(c1ccc(F)cc1)c1ncc(-c2ccccc2F)[nH]1 (stereo not given),146,0,0,-,-
CC(C)N(C(=O)CSc1nnc(CSc2ncccn2)n1C)C(C)C,0,0,33,0,0
COc1ccc(NC(C)=O)cc1S(=O)(=O)Nc1ccc(S(=O)(=O)N2CCCCC2)cc1,126,0,0,0,0
CN(C)CC(O)c1ccc(C=Cc2ccc(Cl)cc2)cc1 (stereo not given),0,0,0,50.6,0
COCC(=O)Nc1ccc2c(c1)C(=O)N(C)[C@H]1CC[C@H](CC(=O)NCc3cccc(F)c3)O[C@@H]1CO2,-,-,0,0,-
O=C(c1ccccc1)c1ccc(-c2ccc(O)cc2)cc1,91.7,0,0,-,0
C[C@H](CCC(=O)O)[C@H]1CC[C@H]2[C@@H]3CC[C@@H]4C[C@H](O)CC[C@]4(C)[C@H]3C[C@H](O)[C@]12C,0,0,30!,0,0
O=C1O[C@H](c2ccccc2)[C@H](c2ccccc2)N2[C@H]1[C@@H](C(=O)N1CCCCCCC1)[C@]1(C(=O)Nc3ccccc31)[C@H]2c1ccccc1OCCO,-,-,42,0,-
COc1ccc(C#Cc2cnc3c(c2)C(=O)N([C@@H](C)CO)C[C@H](C)[C@H](CN(C)C(C)=O)O3)cc1,0,0,26.1,0,-
CCNc1nc(NCC)nc(C(=O)OCCO)n1,0,0,29,0,0
C[C@H]1CCCCO[C@H](CN(C)Cc2ccncc2)[C@@H](C)CN([C@@H](C)CO)C(=O)c2cc(NS(=O)(=O)c3cn(C)cn3)ccc2O1,0,-,0,0,-
CCC(=O)NC[C@H]1[C@H](c2ccc(-c3cccc(F)c3)cc2)[C@H](CO)N1C(=O)CC,0,0,29,0,-
C[C@H](CO)N1C[C@H](C)[C@H](CN(C)Cc2ccccc2F)Oc2cc(C#CC3CC3)ccc2S1(=O)=O,0,0,0,0,-
CN(C)S(=O)(=O)c1ccc(C(=O)OCC(=O)Nc2sc3c(c2C#N)CCCCC3)cc1,-,-,0,-,0
C/C=C/c1ccc2c(c1)O[C@@H](CN(C)C(=O)NC1CCCCC1)[C@@H](C)CN([C@@H](C)CO)S2(=O)=O,0,111,0,0,-
O=C1O[C@@H](Cc2ccccc2)[C@H]2[C@@H]3C=CCCC=C3CN2C12CCCC2,-,-,32.9,0,-
O=C(C[C@H]1CC[C@H]2[C@@H](COC[C@@H](O)CN2Cc2ccc3c(c2)OCO3)O1)N1CCOCC1,0,0,0,0,-
Cc1nn(-c2ccccc2)c(C)c1NC(=O)COC(=O)CCOc1ccccc1,0,0,0,0,0
COCCNC(=O)c1c(N)[nH]c(C(=O)c2ccc(Br)cc2)c1-c1ccc(Br)cc1,-,-,34,-,-
C[C@H]1CN([C@@H](C)CO)S(=O)(=O)c2ccc(C#CC3CC3)cc2O[C@@H]1CN(C)Cc1ccncc1,0,0,42,0,-
O=C(C[C@@H]1C[C@H]2c3cc(NC(=O)Nc4ccccc4F)ccc3O[C@H]2[C@H](CO)O1)NC1CCCC1,0,0,0,0,-
O=C(NC(NC(=S)Nc1c(Cl)cccc1Cl)C(Cl)(Cl)Cl)c1cccc([N+](=O)[O-])c1 (stereo not given),174,-,-,-,0
SMILES,miR-122 sensor,Statin myotox sup,DENV2 CPE,PGC1a acetyl inh,PvdQ inh
C[C@@H]1CN([C@@H](C)CO)C(=O)c2cc(-c3cccc(F)c3)cnc2O[C@@H]1CN(C)C(=O)Nc1cc(F)ccc1F,0,0,26.1,0,-
C[C@H]1CCCCO[C@H](CN(C)Cc2ccc3c(c2)OCO3)[C@@H](C)CN([C@@H](C)CO)C(=O)c2cc(NC(=O)Nc3ccc(C(F)(F)F)cc3)ccc2O1,0,-,0,79,-
CN1[C@@H]2c3ccc(/C=C/c4ccccc4)c(=O)n3C[C@@H]2[C@@H](CO)[C@@H]1C(=O)N1CCOCC1,0,0,0,0,-
CO[C@H]1CN(C)C(=O)c2ccc(NC(=O)NC(C)C)cc2OC[C@H](C)N(Cc2ccc(-c3ccccn3)cc2)C[C@H]1C,-,0,68,0,-
CCn1c(C)c(C(C)=O)c(N2CCC(C(N)=O)CC2)nc1=S,0,0,-,0,0
C[C@@H]1CN([C@H](C)CO)C(=O)c2cc(NS(=O)(=O)c3ccccc3)ccc2O[C@@H](C)CCCCO[C@@H]1CN(C)Cc1ccc2c(c1)OCO2,0,-,0,0,-
COCCN(C[C@H]1[C@H](c2ccccc2)[C@H](CO)N1C(C)=O)C(=O)c1ccncc1,0,0,25,0,-
C[C@H]1CN([C@@H](C)CO)C(=O)c2cc(NC(=O)Cc3cn(C)c4ccccc34)ccc2O[C@H]1CN(C)C,0,0,0,0,-
Cc1ccc(S(=O)(=O)N(C)C[C@@H]2OCCCC[C@@H](C)Oc3ccc(NS(=O)(=O)c4c(C)noc4C)cc3C(=O)N([C@H](C)CO)C[C@H]2C)cc1,0,-,61.7,0,-
Cc1cccc(C)c1NC(=O)CN1CCN(C(=O)c2cc(C3CC3)nn2-c2ccccc2)CC1,0,0,81,0,-
Cc1noc(C)c1S(=O)(=O)Nc1ccc2c(c1)C(=O)N([C@@H](C)CO)C[C@@H](C)[C@H](CN(C)S(=O)(=O)c1cn(C)cn1)OCCCC[C@H](C)O2,0,-,0,0,-
CCC(=O)N1[C@H](CO)[C@@H](c2ccc(-c3ccccc3)cc2)[C@@H]1CNC(=O)COC,0,0,0,0,-
C[C@H](CO)N1C[C@H](C)[C@@H](CN(C)C)Oc2cc(/C=C/c3ccccc3)ccc2S1(=O)=O,0,0,0,0,-
Cc1noc(C)c1S(=O)(=O)Nc1ccc2c(c1)C(=O)N([C@@H](C)CO)C[C@@H](C)[C@H](CN(C)S(=O)(=O)c1ccccc1)OCCCC[C@@H](C)O2,0,-,94,0,-
COc1ccc2c3c([nH]c2c1)[C@H](CO)N(Cc1ccccc1F)CC31CN(C(=O)C2CCC2)C1,-,-,0,0,-
COCCNC(=O)C[C@H]1CC[C@H]2[C@@H](COc3ccc(NC(=O)COC)cc3C(=O)N2C)O1,0,0,?,0,-
CC(C)NC(=O)N1CC2(C1)[C@H](c1ccccc1)[C@@H](CO)N2C(=O)c1ccccn1,-,-,33,0,-
Cc1noc(C)c1NC(=O)Nc1ccc2c(c1)C(=O)N([C@@H](C)CO)C[C@@H](C)[C@H](CN(C)C(=O)Nc1c(C)noc1C)OCCCC[C@H](C)O2,0,-,0,0,-
CCCNC(=O)C1(C)CCCN(Cc2ccc(C#N)cc2)C1 (stereo not given),0,0,48,0,-
CN(C)C(=O)c1cccc(-c2ccc3c(c2)[C@@H]2[C@@H](CCN2C(=O)c2ccncc2)[C@@H](CO)N3C)c1,0,0,0,0,-
CC(NCc1ccc2c(c1)OCO2)C(=O)NC1CCCc2ccccc21 (stereo not given),0,99.4,-,0,0

# Screening results: PubChem, Broad Institute
